# Measurements published in PubChem BioAssay (EPA / NIEHS).
# Several values for one entry are separate records, joined by “and”; a condition that tells them apart may be missing. Equal entries are not always repeated. Inconclusive results are not listed. Activity calls are given as the source filed them. The calls were made as follows, unless noted: active = hit-call score of the fitted dose curve at least 0.9, where 1 is the maximum; inconclusive = response in the unintended direction; inactive = score below 0.9. Peptide text beside a SMILES is read from it.
# How the values were obtained:
# [1] = molecular target: human RAR-related Orphan Receptor beta (RORb), RORB (gene 6096) (UniProt Q92753); experiment: ATG_RORb_TRANS: Attagene TRANS-FACTORIAL HepG2 Assay for human RAR-related Orphan Receptor beta (RORb) (AID 2283010)
# Summary of the method: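 Read-out is reporter mRNA induction, quantified by RT-PCR with fluorescent capillary electrophoresis, 24 h post-dose in transiently transfected HepG2 expressing exogenous NR-Gal4 chimera. Activity fitted upward versus DMSO.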
# [2] = molecular target: human Thyroid Receptor alpha (THRa1), THRA (gene 7067) (UniProt P10827); experiment: ATG_THRa1_TRANS: Attagene TRANS-FACTORIAL HepG2 Assay for human Thyroid Receptor alpha (THRa1) (AID 2283014)
# Summary of the method: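 HepG2 cells transiently transfected with chimeric NR-Gal4 and GAL4-UAS reporter units, dosed 24 h. Reporter mRNA quantified by RT-PCR, fluorescent labeling, HpaI digestion and capillary electrophoresis; gain-of-signal fit versus DMSO.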
# [3] = molecular target: human Vitamin D Receptor (VDR), VDR (gene 7421) (UniProt P11473); experiment: ATG_VDR_TRANS: Attagene TRANS-FACTORIAL HepG2 Assay for human Vitamin D Receptor (VDR) (AID 2283022)
# Summary of the method: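 HepG2 cells were transiently transfected with GAL4-UAS reporter units and a chimeric VDR-Gal4 construct, then dosed for 24 hours. Reporter mRNA was quantified by RT-PCR, fluorescent labeling, HpaI digestion and capillary electrophoresis; gain of signal analysed vs DMSO.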
# [4] = molecular target: human RAR-related Orphan Receptor gamma (RORg), RORC (gene 6097) (UniProt P51449); experiment: ATG_RORg_TRANS: Attagene TRANS-FACTORIAL HepG2 Assay for human RAR-related Orphan Receptor gamma (RORg) (AID 2283011)
# Summary of the method: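 HepG2 cells transiently transfected with GAL4-UAS reporter units and chimeric RORg-Gal4 construct; after 24 h chemical exposure, reporter mRNA measured by RT-PCR with fluorescent capillary electrophoresis, gain of signal fitted against DMSO.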
# [5] = molecular target: human Retinoid X Receptor beta (RXRb), RXRB (gene 6257) (UniProt P28702); experiment: ATG_RXRb_TRANS: Attagene TRANS-FACTORIAL HepG2 Assay for human Retinoid X Receptor beta (RXRb) (AID 2283013)
# Summary of the method: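 Readout is reporter transcript induction after 24 h dosing. It is measured by RT-PCR of total RNA followed by fluorescent capillary electrophoresis. HepG2 liver cells carry transfected multiple reporter units driven by an exogenous RXRb-Gal4 fusion; activity is relative to DMSO.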
# [6] = molecular target: Retinoic acid receptor RXR-alpha (Homo sapiens) (UniProt P19793); experiment: ATG_RXRa_TRANS: Attagene TRANS-FACTORIAL HepG2 Assay for human Retinoid X Receptor alpha (RXRa) (AID 2283012)
# Summary of the method: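 TRANS format reporting activity of exogenous RXRa-Gal4 chimera in transiently transfected HepG2, 24 h exposure. Reporter transcripts quantified by RT-PCR with capillary electrophoresis, with gain of signal scored relative to DMSO.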
# [7] = read-out: E-selectin (Homo sapiens) (UniProt P16581); experiment: BSK_3C_Eselectin: BioMAP Diversity Plus: 3C Assay for Eselectin Biomarker Activity (AID 2283015; active = hit-call score of the fitted dose curve at least 0.9, where 1 is the maximum; inactive = score below 0.9;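 as to outcome: cell surface E-selectin protein quantified by ELISA 24 h after dosing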); conditions: primary human endothelial cells (HUVEC); actives raise or lower the signal
# Summary of the method: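 Primary human umbilical vein endothelial cells (3C system), read 24 h after compound addition; E-selectin measured by ELISA. Bidirectional curve fitting against DMSO baseline; cytotoxicity by parallel SRB total-protein staining.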
# [8] = read-out: Interleukin-1 alpha (IL1a), IL1A (gene 3552); experiment: BSK_BE3C_IL1a: BioMAP Diversity Plus: BE3C Assay for Interleukin-1 alpha (IL1a) Biomarker Activity (AID 2283016; active = hit-call score of the fitted dose curve at least 0.9, where 1 is the maximum; inactive = score below 0.9); conditions: primary human bronchial epithelial cells; actives raise or lower the signal
# Summary of the method: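 IL-1a measured by ELISA after 24 h treatment of human primary bronchial epithelial cells, with gain or loss of signal fitted versus DMSO. Parallel cultures stained with SRB gauge overt cytotoxicity.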
# [9] = read-out: Monocyte Chemoattractant Protein-1 (MCP1), CCL2 (gene 6347); experiment: BSK_3C_MCP1: BioMAP Diversity Plus: 3C Assay for Monocyte Chemoattractant Protein-1 (MCP1) Biomarker Activity (AID 2283017; active = hit-call score of the fitted dose curve at least 0.9, where 1 is the maximum; inactive = score below 0.9); conditions: primary human endothelial cells (HUVEC); actives raise or lower the signal
# Summary of the method: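 Human umbilical vein endothelial cells (3C system) exposed to chemicals for 24 h; MCP-1 quantified by ELISA against the DMSO baseline with bidirectional fitting, and parallel SRB staining used to assess cytotoxicity.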
# [10] = read-out: Monocyte Chemoattractant Protein-1 (MCP1), CCL2 (gene 6347); experiment: BSK_4H_MCP1: BioMAP Diversity Plus: 4H Assay for Monocyte Chemoattractant Protein-1 (MCP1) Biomarker Activity (AID 2283018; active = hit-call score of the fitted dose curve at least 0.9, where 1 is the maximum; inactive = score below 0.9); conditions: primary human endothelial cells (HUVEC); actives raise or lower the signal
# Summary of the method: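 ELISA of MCP-1 (CCL2) 24 h after chemical dosing of HUVEC in the BioMAP 4H system. Gain or loss versus DMSO fitted; parallel SRB staining (560 nm) tracked overt cytotoxicity.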
# [11] = read-out: Human Leukocyte Antigen - DR isotype (HLADR), HLA-DRA (gene 3122); experiment: BSK_3C_HLADR: BioMAP Diversity Plus: 3C Assay for Human Leukocyte Antigen - DR isotype (HLADR) Biomarker Activity (AID 2283019; active = hit-call score of the fitted dose curve at least 0.9, where 1 is the maximum; inactive = score below 0.9;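 as to outcome: ELISA of cell-surface HLA-DR on HUVEC 24 h after dosing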); conditions: primary human endothelial cells (HUVEC); actives raise or lower the signal
# Summary of the method: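 HUVEC monoculture, HLA-DR measured by ELISA 24 h after chemical dosing. Fitted bidirectionally against DMSO baseline; parallel SRB staining assessed cytotoxicity, with 3C proliferation read by SRB at 48 h.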
# [12] = read-out: Interleukin-8 (IL8), CXCL8 (gene 3576); experiment: BSK_3C_IL8: BioMAP Diversity Plus: 3C Assay for Interleukin-8 (IL8) Biomarker Activity (AID 2283020; active = hit-call score of the fitted dose curve at least 0.9, where 1 is the maximum; inactive = score below 0.9); conditions: primary human endothelial cells (HUVEC); actives raise or lower the signal
# Summary of the method: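 IL-8 was measured by ELISA in HUVEC cultures 24 h after chemical dosing, with gain or loss of signal fitted relative to DMSO. Parallel SRB total-protein staining tracked overt cytotoxicity.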
# [13] = read-out: Monokine induced gamma interferon (MIG), CXCL9 (gene 4283); experiment: BSK_3C_MIG: BioMAP Diversity Plus: 3C Assay for Monokine induced gamma interferon (MIG) Biomarker Activity (AID 2283021; active = hit-call score of the fitted dose curve at least 0.9, where 1 is the maximum; inactive = score below 0.9;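 as to AC50: MIG protein level measured by immunoassay in the treated endothelial cultures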); conditions: primary human endothelial cells (HUVEC); actives raise or lower the signal
# Summary of the method: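 ELISA measurement of MIG in human umbilical vein endothelial cells 24 h after treatment. Cytotoxicity tracked by SRB staining in parallel cultures; gain or loss of signal fitted relative to DMSO.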
# [14] = BSK_3C_SRB: Viability Assessment in the BioMAP Diversity Plus: 3C Assay (AID 2283023; active = hit-call score of the fitted dose curve at least 0.9, where 1 is the maximum; inactive = score below 0.9;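 also: fitted both ways against DMSO so a hit may be signal rise or drop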); conditions: primary human endothelial cells (HUVEC)
# Summary of the method: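 Human umbilical vein endothelial cells in the 3C system, treated 24 h. Total protein measured by 0.1% sulforhodamine B staining after 10% TCA fixation, read at 560 nm; bidirectional fit versus DMSO.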
# [15] = read-out: Matrix Metallopeptidase 1 (MMP1), MMP1 (gene 4312); experiment: BSK_BE3C_MMP1: BioMAP Diversity Plus: BE3C Assay for Matrix Metallopeptidase 1 (MMP1) Biomarker Activity (AID 2283024; active = hit-call score of the fitted dose curve at least 0.9, where 1 is the maximum; inactive = score below 0.9); conditions: primary human bronchial epithelial cells; actives raise or lower the signal
# Summary of the method: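 ELISA measurement of MMP-1 after 24 h compound exposure of primary human bronchial epithelial cells. Changes in either direction fitted relative to DMSO; parallel SRB staining checked overt cytotoxicity.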
# [16] = BSK_3C_Vis: BioMAP Diversity Plus: 3C Assay for Morphology Visualization (AID 2283025; active = hit-call score of the fitted dose curve at least 0.9, where 1 is the maximum; inactive = score below 0.9;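 also: fitted both ways so gain or loss versus DMSO counts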;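 as to AC50: light microscopy image of cell morphology used as background control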); conditions: primary human endothelial cells (HUVEC)
# Summary of the method: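 Light-microscopy visualization of HUVEC cultures at 24 h post-treatment, with DMSO as baseline for bidirectional fitting.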
# [17] = read-out: Pselectin, SELP (gene 6403); experiment: BSK_4H_Pselectin: BioMAP Diversity Plus: 4H Assay for Pselectin Biomarker Activity (AID 2283026; active = hit-call score of the fitted dose curve at least 0.9, where 1 is the maximum; inactive = score below 0.9); conditions: primary human endothelial cells (HUVEC); actives raise or lower the signal
# Summary of the method: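 ELISA of surface P-selectin on HUVEC, 24 h after dosing, with parallel SRB staining (0.1% after 10% TCA fixation, 560 nm) for overt cytotoxicity. Activity fitted in both directions relative to DMSO.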
# [18] = BSK_4H_SRB: Viability Assessment in the BioMAP Diversity Plus: 4H Assay (AID 2283027; active = hit-call score of the fitted dose curve at least 0.9, where 1 is the maximum; inactive = score below 0.9;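 also: cells exposed to compound for 24 h before staining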;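 as to AC50: curves fitted both ways versus DMSO so AC50 may be loss or gain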); conditions: primary human endothelial cells (HUVEC)
# Summary of the method: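 Cytotoxicity read-out in primary human endothelial cells: after 24 h compound exposure, cells were TCA-fixed (10%), stained with 0.1% SRB and absorbance taken at 560 nm. Values fitted in both directions relative to DMSO.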
# [19] = BSK_BE3C_SRB: Viability Assessment in the BioMAP Diversity Plus: BE3C Assay (AID 2283028; active = hit-call score of the fitted dose curve at least 0.9, where 1 is the maximum; inactive = score below 0.9;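 as to AC50: fitted both ways so AC50 may mark signal gain or loss versus DMSO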); conditions: primary human bronchial epithelial cells
# Summary of the method: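 Human bronchial epithelial primary cells in confluent culture, 24 h after chemical dosing; total protein by 0.1% SRB staining after 10% TCA fixation, read at 560 nm. Bidirectional fitting versus DMSO baseline.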
# [20] = read-out: Thrombomodulin, THBD (gene 7056); experiment: BSK_3C_Thrombomodulin: BioMAP Diversity Plus: 3C Assay for Thrombomodulin Biomarker Activity (AID 2283029; active = hit-call score of the fitted dose curve at least 0.9, where 1 is the maximum; inactive = score below 0.9); conditions: primary human endothelial cells (HUVEC); actives raise or lower the signal
# Summary of the method: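 ELISA measurement of thrombomodulin on HUVEC surface 24 h after chemical dosing; activity fitted in both directions relative to DMSO vehicle.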
# human Vitamin D Receptor (VDR), VDR (gene 7421), sequence (P11473 whole entry, looked up, the tested form may be a part): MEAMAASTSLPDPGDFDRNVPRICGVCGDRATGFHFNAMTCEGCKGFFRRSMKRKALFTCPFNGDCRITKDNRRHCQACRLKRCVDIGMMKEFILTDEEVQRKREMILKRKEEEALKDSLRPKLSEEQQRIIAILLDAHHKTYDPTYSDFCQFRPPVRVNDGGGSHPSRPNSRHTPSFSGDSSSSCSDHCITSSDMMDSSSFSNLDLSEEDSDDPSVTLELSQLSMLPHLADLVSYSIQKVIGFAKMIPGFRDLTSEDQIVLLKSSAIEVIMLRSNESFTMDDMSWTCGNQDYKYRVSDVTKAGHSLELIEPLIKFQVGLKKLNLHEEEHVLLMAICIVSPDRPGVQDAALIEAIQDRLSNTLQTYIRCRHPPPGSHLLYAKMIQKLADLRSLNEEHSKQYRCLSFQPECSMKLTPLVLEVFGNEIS
# human RAR-related Orphan Receptor gamma (RORg), RORC (gene 6097), sequence (P51449 whole entry, looked up, the tested form may be a part): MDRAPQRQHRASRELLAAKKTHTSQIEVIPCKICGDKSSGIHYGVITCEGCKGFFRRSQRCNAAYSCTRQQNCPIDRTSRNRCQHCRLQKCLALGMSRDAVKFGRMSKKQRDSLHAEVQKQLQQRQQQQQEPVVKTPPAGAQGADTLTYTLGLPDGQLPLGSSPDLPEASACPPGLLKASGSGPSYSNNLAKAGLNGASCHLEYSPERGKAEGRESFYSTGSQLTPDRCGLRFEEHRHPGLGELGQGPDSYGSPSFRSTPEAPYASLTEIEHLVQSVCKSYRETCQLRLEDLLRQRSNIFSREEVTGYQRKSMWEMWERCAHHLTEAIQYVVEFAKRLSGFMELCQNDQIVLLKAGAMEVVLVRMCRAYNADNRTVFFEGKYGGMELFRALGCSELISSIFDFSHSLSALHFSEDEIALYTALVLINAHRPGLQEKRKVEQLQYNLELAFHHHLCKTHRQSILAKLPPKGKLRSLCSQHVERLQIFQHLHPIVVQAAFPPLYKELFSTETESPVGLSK
# human RAR-related Orphan Receptor beta (RORb), RORB (gene 6096), sequence (Q92753 whole entry, looked up, the tested form may be a part): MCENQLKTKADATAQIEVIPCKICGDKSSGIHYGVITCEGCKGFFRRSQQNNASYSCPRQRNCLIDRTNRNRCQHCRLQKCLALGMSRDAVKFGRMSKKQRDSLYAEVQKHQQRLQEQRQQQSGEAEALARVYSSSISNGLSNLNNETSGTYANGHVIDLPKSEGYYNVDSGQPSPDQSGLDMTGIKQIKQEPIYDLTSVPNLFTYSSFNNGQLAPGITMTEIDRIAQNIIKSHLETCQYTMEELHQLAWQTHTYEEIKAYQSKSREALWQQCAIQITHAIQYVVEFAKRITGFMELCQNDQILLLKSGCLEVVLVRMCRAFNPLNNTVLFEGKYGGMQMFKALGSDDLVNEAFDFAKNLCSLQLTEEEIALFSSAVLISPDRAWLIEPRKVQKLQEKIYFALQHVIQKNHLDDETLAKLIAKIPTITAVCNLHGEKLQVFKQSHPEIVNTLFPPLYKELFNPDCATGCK
# human Thyroid Receptor alpha (THRa1), THRA (gene 7067), sequence (P10827 whole entry, looked up, the tested form may be a part): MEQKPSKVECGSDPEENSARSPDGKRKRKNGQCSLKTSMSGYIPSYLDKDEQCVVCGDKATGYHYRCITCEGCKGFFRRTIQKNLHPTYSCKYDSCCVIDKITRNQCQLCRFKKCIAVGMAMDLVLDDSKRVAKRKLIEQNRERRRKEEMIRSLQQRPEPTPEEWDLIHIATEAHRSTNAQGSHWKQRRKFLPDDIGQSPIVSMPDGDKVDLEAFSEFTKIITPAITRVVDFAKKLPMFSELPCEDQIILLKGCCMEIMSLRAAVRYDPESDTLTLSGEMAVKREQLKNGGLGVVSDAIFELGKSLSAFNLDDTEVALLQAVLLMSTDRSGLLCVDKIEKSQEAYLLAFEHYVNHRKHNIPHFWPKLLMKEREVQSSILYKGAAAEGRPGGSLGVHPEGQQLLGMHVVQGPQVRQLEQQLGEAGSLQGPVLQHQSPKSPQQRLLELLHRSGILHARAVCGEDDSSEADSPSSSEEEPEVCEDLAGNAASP
# Retinoic acid receptor RXR-alpha (Homo sapiens), sequence (P19793 whole entry, looked up, the tested form may be a part): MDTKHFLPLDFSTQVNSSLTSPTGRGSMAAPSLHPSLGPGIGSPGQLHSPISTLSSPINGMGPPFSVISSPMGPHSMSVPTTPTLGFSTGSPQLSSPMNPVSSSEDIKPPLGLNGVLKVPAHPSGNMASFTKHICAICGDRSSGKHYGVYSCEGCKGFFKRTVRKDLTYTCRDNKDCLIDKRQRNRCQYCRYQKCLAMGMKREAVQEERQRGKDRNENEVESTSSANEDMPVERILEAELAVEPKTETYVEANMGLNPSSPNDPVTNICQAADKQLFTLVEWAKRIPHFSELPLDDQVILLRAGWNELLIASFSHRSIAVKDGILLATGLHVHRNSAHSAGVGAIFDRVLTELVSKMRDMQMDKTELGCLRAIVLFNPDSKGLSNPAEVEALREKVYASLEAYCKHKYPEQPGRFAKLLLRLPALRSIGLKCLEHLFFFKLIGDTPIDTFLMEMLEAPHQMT
# E-selectin (Homo sapiens), sequence (P16581 whole entry, looked up): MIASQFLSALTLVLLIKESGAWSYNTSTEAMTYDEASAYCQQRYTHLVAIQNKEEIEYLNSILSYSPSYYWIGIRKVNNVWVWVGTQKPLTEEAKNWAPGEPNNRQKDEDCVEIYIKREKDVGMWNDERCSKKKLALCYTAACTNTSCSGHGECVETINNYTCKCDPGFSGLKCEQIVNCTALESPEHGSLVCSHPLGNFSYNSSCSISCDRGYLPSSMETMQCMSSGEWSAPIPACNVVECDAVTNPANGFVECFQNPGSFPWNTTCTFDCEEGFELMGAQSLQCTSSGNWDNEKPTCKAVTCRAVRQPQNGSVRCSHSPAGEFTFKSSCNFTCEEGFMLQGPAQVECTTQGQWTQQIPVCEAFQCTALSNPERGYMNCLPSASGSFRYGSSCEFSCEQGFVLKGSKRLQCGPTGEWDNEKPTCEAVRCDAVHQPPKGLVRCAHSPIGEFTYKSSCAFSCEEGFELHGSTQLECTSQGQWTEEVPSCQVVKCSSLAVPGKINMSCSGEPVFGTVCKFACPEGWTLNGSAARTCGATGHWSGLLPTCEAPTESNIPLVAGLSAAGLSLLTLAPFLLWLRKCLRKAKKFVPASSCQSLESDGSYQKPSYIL
# human Retinoid X Receptor beta (RXRb), RXRB (gene 6257), sequence (P28702 whole entry, looked up, the tested form may be a part): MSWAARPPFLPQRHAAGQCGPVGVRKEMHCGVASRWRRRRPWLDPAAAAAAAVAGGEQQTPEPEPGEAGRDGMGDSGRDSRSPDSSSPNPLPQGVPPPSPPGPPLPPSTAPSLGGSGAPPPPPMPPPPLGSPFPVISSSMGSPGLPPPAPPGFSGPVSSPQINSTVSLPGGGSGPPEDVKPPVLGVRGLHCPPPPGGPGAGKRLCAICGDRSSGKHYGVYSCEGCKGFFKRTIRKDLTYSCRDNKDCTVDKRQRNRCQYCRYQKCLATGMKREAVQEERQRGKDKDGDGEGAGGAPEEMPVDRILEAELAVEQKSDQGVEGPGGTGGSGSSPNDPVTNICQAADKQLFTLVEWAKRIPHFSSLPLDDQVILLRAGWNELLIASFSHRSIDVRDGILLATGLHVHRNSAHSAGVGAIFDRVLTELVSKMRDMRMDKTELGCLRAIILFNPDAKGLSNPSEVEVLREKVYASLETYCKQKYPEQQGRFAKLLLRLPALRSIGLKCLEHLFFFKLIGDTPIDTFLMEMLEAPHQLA
compound,measurement,setting,value
CC(C)(CO)COC(=O)C(C)(C)CO,outcome,[1],inactive
same,outcome,[2],inactive
same,outcome,[3],inactive
NNS(=O)(=O)c1ccc(Oc2ccc(S(=O)(=O)NN)cc2)cc1,outcome,[1],inactive
same,outcome,[3],inactive
COC(=O)[C@H](Cc1ccccc1)NC(=O)[C@@H](N)CC(=O)O (H-Asp-Phe-OMe),outcome,[1],inactive
same,outcome,[2],inactive
C=C(C)OC(C)=O,outcome,[4],inactive
O=C(O)CCC(=O)O,outcome,[1],inactive
same,outcome,[5],inactive
same,outcome,[3],inactive
CC(C=O)c1ccccc1 (configuration not stated),outcome,[1],inactive
same,outcome,[6],inactive
same,outcome,[5],inactive
same,outcome,[3],inactive
C=C(C)C(=O)OCC(O)COc1ccc(C(C)(C)c2ccc(OCC(O)COC(=O)C(=C)C)cc2)cc1 (configuration not stated),outcome,[1],inactive
same,outcome,[6],inactive
same,AC50,[2],23.8 µM (active)
same,outcome,[3],inactive
CC(C)(c1ccccc1)c1ccc(Nc2ccc(C(C)(C)c3ccccc3)cc2)cc1,outcome,[1],inactive
same,outcome,[5],inactive
CCCCCCCC(=O)OCC(COC(=O)CCCCCCC)OC(=O)CCCCCCC,outcome,[1],inactive
same,outcome,[2],inactive
COC(=O)CC(C)CCC=C(C)C (configuration not stated),outcome,[1],inactive
same,outcome,[6],inactive
same,outcome,[5],inactive
same,outcome,[3],inactive
Cc1c(C(=O)c2c[nH]n(C)c2=O)ccc(S(C)(=O)=O)c1C1=NOCC1,outcome,[1],inactive
same,outcome,[3],inactive
N#Cc1ccc(C2CCCc3cncn32)cc1 (configuration not stated),outcome,[4],inactive
same,outcome,[6],inactive
CCCCCCCCCCCCC,outcome,[4],inactive
same,outcome,[6],inactive
same,outcome,[5],inactive
same,outcome,[2],inactive
same,outcome,[3],inactive
COc1ccc(C(=O)/C(Br)=C\C(=O)O)cc1,outcome,[4],inactive
same,outcome,[6],inactive
same,outcome,[5],inactive
same,outcome,[2],inactive
same,AC50,[7],15.2 µM (active) and 20 µM (active)
same,AC50,[8],25.5 µM (active) and 15.9 µM (active)
same,AC50,[9],28.8 µM (active) and 30.2 µM (active)
same,AC50,[10],16.6 µM (active) and 29.4 µM (active)
same,AC50,[11],12.4 µM (active) and 20 µM (active)
same,AC50,[12],20 µM (active) and 25.9 µM (active)
same,AC50,[13],35.3 µM (active) and 34.3 µM (active)
same,outcome,[3],inactive
same,outcome,[14],inactive
same,outcome,[15],inactive
same,AC50,[16],37.4 µM (active) and 37.5 µM (active)
same,AC50,[17],6.04 µM (active) and 16.3 µM (active)
same,AC50,[18],20 µM (active) and 17.1 µM (active)
same,outcome,[19],inactive
same,AC50,[20],34.9 µM (active) and 35.4 µM (active)
CC(=O)OC(C)c1ccccc1 (configuration not stated),outcome,[4],inactive
same,outcome,[6],inactive
same,outcome,[2],inactive
same,outcome,[3],inactive
Nc1ncnc2nc[nH]c12,outcome,[4],inactive
same,outcome,[6],inactive
same,outcome,[2],inactive
CC/C=C\C/C=C\C/C=C\CCCCCCCC(=O)OC,outcome,[4],inactive
same,outcome,[6],inactive
same,AC50,[5],125 µM (active)
same,AC50,[7],19.2 µM (active)
same,AC50,[8],16.2 µM (active)
same,AC50,[9],31.7 µM (active)
same,AC50,[10],32.7 µM (active)
same,AC50,[11],10.7 µM (active)
same,AC50,[12],37.2 µM (active)
same,AC50,[13],37.2 µM (active)
same,outcome,[3],inactive
same,AC50,[14],29.8 µM (active)
same,AC50,[15],33.6 µM (active)
same,AC50,[16],37.5 µM (active)
same,AC50,[17],19.9 µM (active)
same,AC50,[18],20 µM (active)
same,AC50,[19],28.5 µM (active)
Cc1cc(=O)[nH]c(=O)[nH]1,outcome,[4],inactive
same,outcome,[6],inactive
same,outcome,[2],inactive
same,outcome,[3],inactive
O=C(O)CC(C(=O)O)S(=O)(=O)O (configuration not stated),outcome,[4],inactive
same,outcome,[6],inactive
same,outcome,[3],inactive
CCCC(CC)c1ccccc1 (configuration not stated),outcome,[4],inactive
same,outcome,[6],inactive
same,AC50,[5],66.4 µM (active)
same,outcome,[2],inactive
same,outcome,[3],inactive
O=C(Cl)c1c(Cl)c(Cl)c(C(=O)Cl)c(Cl)c1Cl,outcome,[4],inactive
same,outcome,[6],inactive
same,AC50,[5],100 µM (active)
same,outcome,[7],inactive
same,outcome,[8],inactive
same,outcome,[9],inactive
same,outcome,[10],inactive
same,outcome,[11],inactive
same,outcome,[12],inactive
same,outcome,[13],inactive
same,outcome,[14],inactive
same,outcome,[15],inactive
same,outcome,[16],inactive
same,outcome,[17],inactive
same,outcome,[18],inactive
same,outcome,[19],inactive
